# High-throughput results (PubChem)
# Rows were chosen to be rich in hits. Some 4.3% of all compounds tested hit in one or more screens of this group.
# MazF activator: MazEF (E. coli) toxin RNase activation | FAM/BHQ RNA-DNA oligo cleavage fluorescence, 5 h | 350,000 tested, 0.32% active | activation, % at 20 µM | AID 504720; in the data active means activation above about 50%
# Anthrax LF inh2: anthrax lethal factor protease inhibition. P15917. multiplex microsphere protease cleavage assay, LF. inhibition, % at 10 µM. 360,000 tested, 0.12% active
# BoNT A protease: blocks Botulinum neurotoxin A light chain protease; multiplex microsphere protease substrate cleavage, flow cytometry; inhibition, % at 10 µM; AID 588499; 360,000 tested, 0.17% active
# PfHsp40 rescue: rescue of PfHsp40-mediated yeast toxicity; S. cerevisiae expressing PfHsp40, growth rescue, ATP luminescence; growth rescue, % at 12.5 µM; 340,000 tested, 0.68% active; AID 504582; in the data active means growth rescue above about 28%, passing the limit was not always enough; inconclusive means no clear call, values can overlap the other calls;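 further: yeast W303a lacking pdr1 and pdr3 grown in galactose medium; growth measured after three days at 30 °C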
# Autofluor counter: compound fluorescence in toxin protease inhibitor counterscreen; compound autofluorescence counterscreen, microsphere flow cytometry; hits give high values; fluorescence intensity (no concentration beside the values); 360,000 tested, 3.1% active; in the data active means fluorescence intensity above about 16000; inconclusive means no clear call, values can overlap the other calls
# BoNT F protease: blocks Botulinum neurotoxin F light chain protease. AID 588497. inhibition, % at 10 µM. Multiplex microsphere protease cleavage assay, flow cytometry. 360,000 tested, 0.22% active; in the data active means inhibition above about 35%, passing the limit was not always enough; inconclusive means no clear call, values can overlap the other calls
# Numbers stand for hits; - = inactive; ? = inconclusive; . = no result given. Unless noted, no stated cut-off is given here; in the data, active means inhibition above about 30%; inconclusive means no clear call, values can overlap the other calls; inactive means below that.
SMILES,MazF activator,Anthrax LF inh2,BoNT A protease,PfHsp40 rescue,Autofluor counter,BoNT F protease
NC(=S)NN=Cc1nccc2ccccc12,-,-,-,94,-,-
O=C(CSc1nn(-c2ccccc2)c(=S)s1)Nn1cnnc1,-,-,-,-,-,-
COc1ccc(N2Cc3ccccc3C2=O)cc1,-,-,-,-,-,?
CC(=O)NC1C(OC(=O)/C=C/c2ccccc2)OC(COC(C)=O)C(OC(C)=O)C1OC(C)=O (stereo not drawn),-,-,-,-,-,-
CC[n+]1c(/C=C/N(C)c2ccccc2)sc2ccc(Cl)cc21,-,59,59,-,-,43
COc1cc2c3nnc(-c4ccccc4)c-3cn(Cc3ccccc3F)c2cc1OC,734,.,.,.,.,.
CCCc1cc(=O)n2[nH]c(NC(=O)c3ccco3)nc2n1,-,-,-,-,?,-
Nc1ncnc2c1ncn2[C@@H]1O[C@H](CNCc2ccccc2OCc2ccc(Cl)cc2Cl)[C@@H](O)[C@H]1O,-,-,-,-,-,-
CN1/C(=C\C(=S)NC(=O)c2ccccc2Cl)C(C)(C)c2ccccc21,-,-,38,-,-,-
Nc1nc(Oc2ccc(F)cc2)c(Br)c(=O)[nH]1,-,-,-,-,-,-
CC(C)CC(=O)NC1(C(F)(F)F)C(=O)N(Cc2ccccc2)C2=C1C(=O)CC(C)(C)C2 (stereo not drawn),-,-,-,-,21893,-
COC(=O)C1CCN(C(=O)c2ccc(SC)cc2OC)CC1,-,-,?,-,20634,-
CCOC(=O)CN1C(=O)S/C(=C/c2ccc(N3CCCCC3)o2)C1=O,-,-,-,-,-,-
COc1cc(OC)c(OC)cc1CNC1CCCCCC1,-,-,-,-,18257,-
Cc1nc2c(C(=O)NCc3ccc4c(c3)OCO4)cnn2c(C)c1Cc1ccc(F)cc1Cl,-,-,-,-,-,-
Cc1ccc(C)c(N(C(=O)Cn2nnc(-c3cccs3)n2)C(C(=O)NC2CCCC2)c2ccncc2)c1 (stereo not drawn),-,-,-,-,24211,-
CC1=C(C(=O)N(C)C)CC(CC(=O)NCCc2ccccn2)C(=O)N1Cc1ccccc1 (stereo not drawn),-,-,-,.,-,-
CC(NC(=O)c1cccc(Cn2cc([N+](=O)[O-])cn2)c1)c1ccc(C(C)(C)C)cc1 (stereo not drawn),-,-,-,-,19892,-
C=CCNC(=S)NNC(=O)c1cccn(Cc2cccc(Cl)c2)c1=O,-,-,-,-,24135,-
CCC1CCCCN1CCCNC(=O)COc1cc(=O)n(C)c2ccccc12 (stereo not drawn),-,-,-,-,20141,-
O=c1c2ccccc2nc(-c2ccccc2)n1CCCN1CCOCC1,-,-,-,-,16595,-
CCN(CC)C(=O)C1CCCN(Cc2ccccc2C(F)(F)F)C1 (stereo not drawn),-,-,-,-,23390,-
O=C(CS(=O)CC(=O)N(c1cccc(F)c1)C(C(=O)NC1CCCCC1)c1ccco1)Nc1ccc(F)cc1 (stereo not drawn),-,-,-,-,-,-
O=C(OCC(=O)N1CCN(C(=O)COC(=O)c2ccc(O)cc2O)CC1)c1ccc(O)cc1O,-,.,.,-,.,.
COc1ccc(NC(=O)CSc2nc3ccccc3c(=O)n2CCC(=O)N2CCCCC2)cc1,-,-,-,-,21679,-
SMILES,MazF activator,Anthrax LF inh2,BoNT A protease,PfHsp40 rescue,Autofluor counter,BoNT F protease
CCNC(=S)N/N=C(\C)c1ccc(N2CCOCC2)cc1,-,-,-,-,-,-
Nc1ccn([C@@H]2O[C@H](C(=O)Nc3cc(C(F)(F)F)cc(C(F)(F)F)c3)[C@@H](O)[C@H]2O)c(=O)n1,.,-,-,.,-,-
CC(C)Oc1ccc(CSc2nnc3n(C)c(=O)c4c5c(sc4n23)CCCC5)cc1,-,-,?,-,24669,-
CC(=O)CC(=O)Nc1ccc(C(N)=O)cc1,-,-,-,-,-,-
CCN1C(=O)c2c(C)nc3ccccc3c2C1=O,-,-,-,-,20844,-
O=C(CN1CCOCC1)N1CCCc2ccccc21,-,-,-,-,-,-
COC(=O)CCC(=O)c1oc2ccc(Br)cc2c1N,-,-,-,-,16549,-
Cc1cc(C)c(C(=O)CC(=O)c2cccnc2)c(C)c1,-,-,-,285.8,-,-
COc1ccc(C2C(C#N)=C(N)Oc3cc(O)ccc32)cc1Cl (stereo not drawn),-,-,-,-,-,35.3
C=CCc1c(C)c(C#N)c2nc3ccccc3n2c1NCCN(C)C,-,-,-,-,-,-
COc1cccc(-c2cc(C(=O)Nc3c(C)nn(Cc4ccccc4)c3C)no2)c1,-,-,-,-,-,-
